The panel holds about 83,000 compounds, 20% with a hit somewhere; the sample as a whole holds those more often.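 Growth was measured after 48 h exposure to one concentration of compound in 96-well plates. Values under 10 count as active.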 Unmarked numbers belong to inactive results. The source made the active and inactive calls.
Columns and labels:
Experiment in all cases: NCI-60 one-dose screen, 48 h (100 = growth as untreated, 0 = no growth, -100 = all killed)
Conditions in all cases: 10 µM unless noted
NCI-H23 lung = system: NCI-H23 lung
NCI-H226 lung = system: NCI-H226 lung
NCI-H322M lung = system: NCI-H322M lung
HOP-62 NSCLC = system: HOP-62 NSCLC
NCI-H460 lung = system: NCI-H460 lung
HOP-92 NSCLC = system: HOP-92 NSCLC
NCI-H522 lung = system: NCI-H522 lung
A549/ATCC NSCLC = system: A549/ATCC NSCLC
786-0 renal = system: 786-0 renal
COLO 205 colon = system: COLO 205 colon
DU-145 prostate = system: DU-145 prostate
K-562 leukemia = system: K-562 leukemia
MALME-3M melanoma = system: MALME-3M melanoma
MDA-MB-231 breast = system: MDA-MB-231 breast
SF-268 CNS = system: SF-268 CNS
SF-295 CNS = system: SF-295 CNS
SF-539 CNS = system: SF-539 CNS
M14 melanoma = system: M14 melanoma

| Compound | growth (NCI-H23 lung) | growth (NCI-H226 lung) | growth (NCI-H322M lung) | growth (HOP-62 NSCLC) | growth (NCI-H460 lung) | growth (HOP-92 NSCLC) | growth (NCI-H522 lung) | growth (A549/ATCC NSCLC) | growth (786-0 renal) | growth (COLO 205 colon) | growth (DU-145 prostate) | growth (K-562 leukemia) | growth (MALME-3M melanoma) | growth (MDA-MB-231 breast) | growth (SF-268 CNS) | growth (SF-295 CNS) | growth (SF-539 CNS) | growth (M14 melanoma) |
| --- | --- | --- | --- | --- | --- | --- | --- | --- | --- | --- | --- | --- | --- | --- | --- | --- | --- | --- |
| Cc1sc2c(c1C)c(=O)nc1c(-c3nc(-c4ccccc4)cs3)n[nH]n12 | 91.9% | 89.9% | 101% | 92.4% | 96.2% | 98.5% | 94.3% | 93% | 103% | 102% | 104% | 94.5% | 98.1% | 93.3% | 96.2% | 88.7% | 96.3% | 96.2% |
| CSC1=C(N)C(=O)c2[nH]cc(CO)c2C1=N | -29.3% (active) | -65.3% (active) | -97.2% (active) | -72.1% (active) | -59.2% (active) | -71.7% (active) | -43.4% (active) | -57.4% (active) | -70.1% (active) | -77.6% (active) | -94.8% (active) | -24.1% (active) | -96.1% (active) | 2.56% (active) | -69.4% (active) | -97.1% (active) | -96.2% (active) | -83.5% (active) |
| CCN1/C(=C/C=C/c2n(-c3ccccc3)c3ccc(-c4nc5ccccc5s4)cc3[n+]2CC)N(c2ccccc2)c2ccc(-c3nc4ccccc4s3)cc21 | -0.899% (active) | 0.213% (active) | 14.5% | -7.25% (active) | -1.59% (active) | 1.91% (active) | -0.409% (active) | 3.13% (active) | 3.99% (active) | -5.05% (active) | -47.9% (active) | 10.2% | -44.5% (active) | 16.9% | 9.74% (active) | -30.4% (active) | -13.7% (active) | -11.2% (active) |
| COC(=O)[C@]12CC[C@@H](C)[C@H](C)[C@@H]1C1=CC[C@@H]3[C@@]4(C)C[C@@H](OC(=O)/C=C/c5ccccc5)[C@H](O)[C@@](C)(CO)[C@@H]4[C@H](O)C[C@@]3(C)[C@]1(C)CC2 | 4.71% (active) | 0.734% (active) | 37.9% | 11.6% | -39.6% (active) | -3.66% (active) | -59.6% (active) | 5.1% (active) | -29% (active) | -58.6% (active) | 9.11% (active) | 1.96% (active) | 3.65% (active) | -72.7% (active) | 17.4% | -16.4% (active) | -49.1% (active) | 16% |
